Data published in the supplement of paper PMC4466140.

Key:
Test in all cases: SPOT peptide array binding signal intensity (averaged, normalized) (arbitrary units (background-subtracted, floor 0; scale differs between SH3 domains)); higher = stronger binding of the SH3 domain to the peptide
AgAbp1 = biological target: AgAbp1
Outline: (§1)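 Four yeast species supplied the SH3 domains, which were expressed as GST fusions in E. coli BL21(DE3) and purified on glutathione Sepharose. Incubation with cellulose membranes carrying synthetic 15-mer peptides, cysteines exchanged for serines, ran overnight at 4°C at 10 μg/ml in TBS-based blocking buffer. Binding signal is reported as normalized, background-subtracted spot intensity averaged over replicates, in arbitrary units not shared between domains.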

AgBbc1 = biological target: AgBbc1
Outline: as §1

AgBem1-D1 = biological target: AgBem1-D1
Outline: as §1

AgBzz1-D1 = biological target: AgBzz1-D1
Outline: as §1

AgBzz1-D2 = biological target: AgBzz1-D2
Outline: as §1

AgCyk3 = biological target: AgCyk3
Outline: as §1

AgFus1 = biological target: AgFus1
Outline: as §1

AgHof1 = biological target: AgHof1
Outline: as §1

AgHse1 = biological target: AgHse1
Outline: as §1

AgLsb1 = biological target: AgLsb1
Outline: as §1

AgLsb4 = biological target: AgLsb4
Outline: as §1

AgMyo5 = biological target: AgMyo5
Outline: as §1

AgNbp2 = biological target: AgNbp2
Outline: as §1

AgRvs167 = biological target: AgRvs167
Outline: as §1

AgSho1 = biological target: AgSho1
Outline: as §1

AgSla1-D1-D2 = biological target: AgSla1-D1-D2
Outline: as §1

AgSla1-D3 = biological target: AgSla1-D3
Outline: as §1

CaAbp1-D1 = biological target: CaAbp1-D1
Outline: as §1

CaAbp1-D2 = biological target: CaAbp1-D2
Outline: as §1

CaBbc1 = biological target: CaBbc1
Outline: as §1

CaBem1-D1 = biological target: CaBem1-D1
Outline: as §1

CaBzz1-D1 = biological target: CaBzz1-D1
Outline: as §1

CaBzz1-D2 = biological target: CaBzz1-D2
Outline: as §1

CaCyk3 = biological target: CaCyk3
Outline: as §1

CaFus1 = biological target: CaFus1
Outline: as §1

CaHof1 = biological target: CaHof1
Outline: as §1

CaHse1 = biological target: CaHse1
Outline: as §1

CaLsb1 = biological target: CaLsb1
Outline: as §1

CaLsb4 = biological target: CaLsb4
Outline: as §1

CaMyo5 = biological target: CaMyo5
Outline: as §1

CaNbp2 = biological target: CaNbp2
Outline: as §1

CaRvs167 = biological target: CaRvs167
Outline: as §1

CaRvs167-3 = biological target: CaRvs167-3
Outline: as §1

CaSho1 = biological target: CaSho1
Outline: as §1

CaSla1-D1-D2 = biological target: CaSla1-D1-D2
Outline: as §1

CaSla1-D3 = biological target: CaSla1-D3
Outline: as §1

ScAbp1 = biological target: ScAbp1
Outline: as §1

ScBbc1 = biological target: ScBbc1
Outline: as §1

ScBem1-D1 = biological target: ScBem1-D1
Outline: as §1

ScBzz1-D1 = biological target: ScBzz1-D1
Outline: as §1

ScBzz1-D2 = biological target: ScBzz1-D2
Outline: as §1

ScCyk3 = biological target: ScCyk3
Outline: as §1

ScFus1 = biological target: ScFus1
Outline: as §1

ScHof1 = biological target: ScHof1
Outline: as §1

ScHse1 = biological target: ScHse1
Outline: as §1

ScLsb1 = biological target: ScLsb1
Outline: as §1

ScLsb2 = biological target: ScLsb2
Outline: as §1

ScLsb3 = biological target: ScLsb3
Outline: as §1

ScLsb4 = biological target: ScLsb4
Outline: as §1

ScMyo3 = biological target: ScMyo3
Outline: as §1

ScMyo5 = biological target: ScMyo5
Outline: as §1

ScNbp2 = biological target: ScNbp2
Outline: as §1

ScPex13 = biological target: ScPex13
Outline: as §1

ScRvs167 = biological target: ScRvs167
Outline: as §1

ScSho1 = biological target: ScSho1
Outline: as §1

ScSla1-D1-D2 = biological target: ScSla1-D1-D2
Outline: as §1

ScSla1-D3 = biological target: ScSla1-D3
Outline: as §1

SpAbp1-D1 = biological target: SpAbp1-D1
Outline: as §1

SpBbc1 = biological target: SpBbc1
Outline: as §1

SpBzz1-D1 = biological target: SpBzz1-D1
Outline: as §1

SpBzz1-D2 = biological target: SpBzz1-D2
Outline: as §1

SpCyk3 = biological target: SpCyk3
Outline: as §1

SpHof1 = biological target: SpHof1
Outline: as §1

SpHof1-2 = biological target: SpHof1-2
Outline: as §1

SpHof1-3 = biological target: SpHof1-3
Outline: as §1

SpHse1 = biological target: SpHse1
Outline: as §1

SpLsb1 = biological target: SpLsb1
Outline: as §1

SpLsb4 = biological target: SpLsb4
Outline: as §1

SpMyo1 = biological target: SpMyo1
Outline: as §1

SpNbp2 = biological target: SpNbp2
Outline: as §1

SpPex13 = biological target: SpPex13
Outline: as §1

SpRvs167 = biological target: SpRvs167
Outline: as §1

SpSla1-D1-D2 = biological target: SpSla1-D1-D2
Outline: as §1

SpSla1-D3 = biological target: SpSla1-D3
Outline: as §1

Binder: NNFYRPLLRSVLVLL
- SPOT peptide array binding signal intensity (AgAbp1): ≤ 0
- SPOT peptide array binding signal intensity (AgBbc1): ≤ 0
- SPOT peptide array binding signal intensity (AgBem1-D1): 8
- SPOT peptide array binding signal intensity (AgBzz1-D1): 13
- SPOT peptide array binding signal intensity (AgBzz1-D2): 18
- SPOT peptide array binding signal intensity (AgCyk3): ≤ 0
- SPOT peptide array binding signal intensity (AgFus1): 246
- SPOT peptide array binding signal intensity (AgHof1): ≤ 0
- SPOT peptide array binding signal intensity (AgHse1): 722
- SPOT peptide array binding signal intensity (AgLsb1): 0.5
- SPOT peptide array binding signal intensity (AgLsb4): 10.5
- SPOT peptide array binding signal intensity (AgMyo5): ≤ 0
- SPOT peptide array binding signal intensity (AgNbp2): 6.5
- SPOT peptide array binding signal intensity (AgRvs167): 1
- SPOT peptide array binding signal intensity (AgSho1): 14.5
- SPOT peptide array binding signal intensity (AgSla1-D1-D2): 1
- SPOT peptide array binding signal intensity (AgSla1-D3): 2
- SPOT peptide array binding signal intensity (CaAbp1-D1): ≤ 0
- SPOT peptide array binding signal intensity (CaAbp1-D2): ≤ 0
- SPOT peptide array binding signal intensity (CaBbc1): ≤ 0
- SPOT peptide array binding signal intensity (CaBem1-D1): ≤ 0
- SPOT peptide array binding signal intensity (CaBzz1-D1): ≤ 0
- SPOT peptide array binding signal intensity (CaBzz1-D2): 1
- SPOT peptide array binding signal intensity (CaCyk3): ≤ 0
- SPOT peptide array binding signal intensity (CaFus1): 2730
- SPOT peptide array binding signal intensity (CaHof1): 0.75
- SPOT peptide array binding signal intensity (CaHse1): 21.8
- SPOT peptide array binding signal intensity (CaLsb1): ≤ 0
- SPOT peptide array binding signal intensity (CaLsb4): ≤ 0
- SPOT peptide array binding signal intensity (CaMyo5): ≤ 0
- SPOT peptide array binding signal intensity (CaNbp2): 72.5
- SPOT peptide array binding signal intensity (CaRvs167): 3
- SPOT peptide array binding signal intensity (CaRvs167-3): 1
- SPOT peptide array binding signal intensity (CaSho1): 80
- SPOT peptide array binding signal intensity (CaSla1-D1-D2): ≤ 0
- SPOT peptide array binding signal intensity (CaSla1-D3): ≤ 0
- SPOT peptide array binding signal intensity (ScAbp1): ≤ 0
- SPOT peptide array binding signal intensity (ScBbc1): 0.75
- SPOT peptide array binding signal intensity (ScBem1-D1): 4
- SPOT peptide array binding signal intensity (ScBzz1-D1): 19
- SPOT peptide array binding signal intensity (ScBzz1-D2): 6
- SPOT peptide array binding signal intensity (ScCyk3): 57.5
- SPOT peptide array binding signal intensity (ScFus1): 238
- SPOT peptide array binding signal intensity (ScHof1): 1
- SPOT peptide array binding signal intensity (ScHse1): 1040
- SPOT peptide array binding signal intensity (ScLsb1): 0.5
- SPOT peptide array binding signal intensity (ScLsb2): 1
- SPOT peptide array binding signal intensity (ScLsb3): 0.5
- SPOT peptide array binding signal intensity (ScLsb4): ≤ 0
- SPOT peptide array binding signal intensity (ScMyo3): ≤ 0
- SPOT peptide array binding signal intensity (ScMyo5): ≤ 0
- SPOT peptide array binding signal intensity (ScNbp2): 13
- SPOT peptide array binding signal intensity (ScPex13): 0.25
- SPOT peptide array binding signal intensity (ScRvs167): 2.33
- SPOT peptide array binding signal intensity (ScSho1): 350
- SPOT peptide array binding signal intensity (ScSla1-D1-D2): ≤ 0
- SPOT peptide array binding signal intensity (ScSla1-D3): 0.5
- SPOT peptide array binding signal intensity (SpAbp1-D1): ≤ 0
- SPOT peptide array binding signal intensity (SpBbc1): ≤ 0
- SPOT peptide array binding signal intensity (SpBzz1-D1): 8
- SPOT peptide array binding signal intensity (SpBzz1-D2): 0.5
- SPOT peptide array binding signal intensity (SpCyk3): 6.5
- SPOT peptide array binding signal intensity (SpHof1): 3
- SPOT peptide array binding signal intensity (SpHof1-2): 4
- SPOT peptide array binding signal intensity (SpHof1-3): 366
- SPOT peptide array binding signal intensity (SpHse1): 1050
- SPOT peptide array binding signal intensity (SpLsb1): ≤ 0
- SPOT peptide array binding signal intensity (SpLsb4): ≤ 0
- SPOT peptide array binding signal intensity (SpMyo1): ≤ 0
- SPOT peptide array binding signal intensity (SpNbp2): 0.5
- SPOT peptide array binding signal intensity (SpPex13): 5.5
- SPOT peptide array binding signal intensity (SpRvs167): 0.667
- SPOT peptide array binding signal intensity (SpSla1-D1-D2): 4
- SPOT peptide array binding signal intensity (SpSla1-D3): ≤ 0
